Bioassay records deposited in PubChem by several laboratories.
CYP2C9 inhib – human CYP2C9 inhibition; P11712; CYP2C9 Supersomes, luciferin-H conversion, luminescence; inhibition, % at 5 µM; actives 20% (n = 96,000);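 active = blocking of liver enzyme CYP2C9 beyond about 50% at 5 µM, limit read from the data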
Target sequence (P11712 whole entry, looked up): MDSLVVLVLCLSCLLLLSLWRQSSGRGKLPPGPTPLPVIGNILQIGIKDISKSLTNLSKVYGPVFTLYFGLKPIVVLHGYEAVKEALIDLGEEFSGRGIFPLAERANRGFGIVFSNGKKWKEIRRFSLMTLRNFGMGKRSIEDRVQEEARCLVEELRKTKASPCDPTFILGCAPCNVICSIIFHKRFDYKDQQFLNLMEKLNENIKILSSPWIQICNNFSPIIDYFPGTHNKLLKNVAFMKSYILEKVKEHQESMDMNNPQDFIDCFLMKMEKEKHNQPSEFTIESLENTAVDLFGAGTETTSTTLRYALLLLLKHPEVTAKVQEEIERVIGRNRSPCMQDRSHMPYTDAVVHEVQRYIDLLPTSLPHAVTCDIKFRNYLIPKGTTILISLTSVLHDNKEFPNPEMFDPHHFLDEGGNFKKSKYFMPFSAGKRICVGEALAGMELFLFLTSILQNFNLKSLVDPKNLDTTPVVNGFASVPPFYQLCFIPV
CYP2C9 activ – activators of human CYP2C9; P11712; AID 1024; recombinant CYP2C9, luciferin-H conversion, luminescence; stronger effect = higher value; factor 1 = untreated enzyme, 0 = blocked; activation factor at 5 µM; actives 1.4% (n = 96,000);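 active = activation factor of 2 or more for CYP2C9 at a 5 µM dose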;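 note: 0 = sulfaphenazole-blocked wells and 1 = vehicle-only wells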
CYP2C19 act – activators of human cytochrome P450 2C19; recombinant CYP2C19, luciferin-H EGE luminescence; stronger effect = higher value; 0 = fully inhibited enzyme, 1 = untreated enzyme; activation factor at 5 µM; P33261; 96,000 tested, under 10 active; AID 1025;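 active = activation factor of at least 2 at 5 µM in the primary screen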;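 note: 0 = wells with 2.5 mM tranylcypromine and 1 = vehicle-only wells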
PostGolgi ctrl – yeast control strain growth, post-Golgi counter-screen | efflux-deficient yeast background strain, growth absorbance A615, 16 h | inhibition, % at 10 µM | actives 5% (n = 98,000) | AID 738
CYP2C19 inhib – human CYP2C19 inhibition; CYP2C19 Supersomes, luciferin-H EGE luminescence, 30 min; P33261; AID 778; inhibition, % at 5 µM; actives 21% (n = 96,000);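 active = CYP2C19 inhibition above a set limit at 5 µM in the primary screen, cut at about 50% in these data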;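 note: plate controls were negative control wells for no effect and 2.5 mM tranylcypromine positive control for full effect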
PostGolgi yeast – growth inhibition of a yeast mutant, post-Golgi transport screen; post-Golgi transport phenotypic cell assay; inhibition, % at 10 µM; actives 0.9% (n = 98,000); AID 739;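 note: yeast cells grown in 1536-well plates; yeast grown about 18 h at 30C before absorbance read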
* marks the source's active call; other numbers are inactive results; nt = no result shown. Only some compounds are listed: those with a hit (about 32% of all), similar ones and a draw of the others. Cut-off read from the data, not from the text of the source, unless noted: active = inhibition above about 30%; inactive = the rest.

SMILES | CYP2C9 inhib | CYP2C9 activ | CYP2C19 act | PostGolgi ctrl | CYP2C19 inhib | PostGolgi yeast
CC1(C)Cc2ccccc2-c2nnc(-c3ccccn3)n21 | 14 | 0.9 | 1.1 | 9 | -13 | -6
CC(C)COc1ccc2[nH]c3c(c2c1)CCCC3=O | -1 | 1 | 0.9 | 15 | 12 | -8
CCN(c1cccc(C)c1)c1ncnc2nc[nH]c12 | -2 | 1 | 1.1 | 30 | -6 | -17
O=C(CSc1n[nH]c(-c2ccncc2)n1)NCCc1ccccc1 | 97* | 0 | 0.1 | -2 | 92* | -4
CC(C)C(OC(=O)c1nsc(Cl)c1Cl)C(=O)NCc1ccc2c(c1)OCO2 (stereo not drawn) | 65* | 0.3 | 0.6 | 17 | 43 | -2
CSc1cccc(NS(=O)(=O)c2ccc3c(c2)oc(=O)n3C)c1 | 53* | 0.5 | 0 | -3 | 97* | -10
Cc1c(C(=O)NCc2cccnc2)oc2ccccc12 | 20 | 0.8 | 0.4 | -3 | 64* | 9
CNC(=O)CN(C)S(=O)(=O)c1ccc(F)cc1 | 21 | 0.8 | 0.9 | -7 | 7 | -6
COCC(=O)N1CCCN(c2nc3c(C)cccc3cc2C#N)CC1 | 5 | 1 | 0.4 | 12 | 64* | -5
Cc1nc(NC(=O)c2ccccc2)sc1-c1csc(Nc2ccc(Cl)cc2Cl)n1 | 11 | 0.9 | 0.3 | 12 | 65* | -2
COc1cc2c(c(OC)c1)C(c1ccncc1)CC(=O)N2 (stereo not drawn) | 90* | 0.1 | 0.2 | 2 | 76* | -1
CCOC(=O)c1ccc(NC(=O)C(C)NS(=O)(=O)c2ccc(OC)cc2)cc1 (stereo not drawn) | 49 | 0.5 | 0.5 | 36* | 50* | -5
COc1cc2cc(C(c3nnnn3C(C)(C)C)N3CCC(C)CC3)c(=O)[nH]c2cc1OC (stereo not drawn) | 33 | 0.7 | 0.8 | -5 | 15 | 21
COCc1cc(C)nc(N2CCN(Cc3ccccc3)CC2)c1C#N | 14 | 0.9 | 0.1 | -2 | 95* | -2
COc1ccc(-c2nnc(CSc3nc4ccccc4c(=O)n3C)o2)cc1OC | 86* | 0.1 | 0.2 | 0 | 80* | 32*
CCOc1ccc2nc(NCCNC(=O)C3CC3)c(C)cc2c1 | 52* | 0.5 | 0.4 | nt | 56* | nt
Cc1ccc(S(=O)(=O)/C(C#N)=C/c2c(N3CC(C)OC(C)C3)nc3c(C)cccn3c2=O)cc1 (stereo not drawn) | 72* | 0.3 | 0.9 | 10 | 7 | -3
C=CCNC(=O)CCCCCNS(=O)(=O)c1ccc(OC)cc1 | 11 | 0.9 | 0.6 | 3 | 36 | 7
O=C(C1CC(c2cccc(Br)c2)=NO1)N1CCc2ccccc2C1 (stereo not drawn) | -46 | 1.5 | 0.7 | 15 | 28 | -1
Cc1cc(C)c2nc(N3CCC(C(=O)N4CCN(c5ncccn5)CC4)CC3)sc2c1 | 4 | 1 | 1.1 | 30 | -14 | -3
O=C(c1ccco1)N1CCN(c2ncnc3sc4c(c23)CCC4)CC1 | 86* | 0.1 | 0.3 | 3 | 72* | -9
Cc1c(NC(C)c2cc(Cl)ccc2O)c(=O)n(-c2ccccc2)n1C (stereo not drawn) | 68* | 0.3 | 0 | 6 | 96* | 7
CN1CCN(Cc2ccc(OCc3ccccc3)cc2)CC1 | -18 | 1.2 | 1.1 | 1 | -8 | -1
CCOC(=O)C1CCN(C(C(=O)NC2CCCC2)c2ccc(C)cc2)CC1 (stereo not drawn) | 41 | 0.6 | 0.9 | -7 | 8 | 6
Cc1ccc(S(=O)(=O)NCCCNC(=O)N2CCOCC2)cc1 | -4 | 1 | 0.9 | -2 | 6 | 17
SMILES | CYP2C9 inhib | CYP2C9 activ | CYP2C19 act | PostGolgi ctrl | CYP2C19 inhib | PostGolgi yeast
CC(C)CCNC(=O)NC(=O)CSc1nnc(-c2ccccc2F)n1N | 54* | 0.5 | 0.6 | -8 | 44 | 0
O=c1[nH]c(CN2CCCCC2)nc2c1C1(CCCCC1)Cc1ccccc1-2 | 9 | 0.9 | 1 | 4 | 3 | -1
Brc1ccc2c(c1)CNc1c(ncnc1N1CCOCC1)O2 | 58* | 0.4 | 0 | 2 | 98* | -17
Cc1cc(NC(=O)CSc2nnc3c(C)cc4cc(C)c(C)cc4n23)no1 | 22 | 0.8 | 0.6 | 3 | 40 | 0
Cc1ccccc1NC(=S)NC(NC(=O)C(C)(C)C)C(Cl)(Cl)Cl (stereo not drawn) | 97* | 0 | 0.8 | 22 | 23 | -2
CCn1c(SCC(=O)Nc2ccc3c(c2)OCCO3)nnc1-c1cccs1 | 52* | 0.5 | 0.7 | 24 | 33 | -8
CCOCC(=O)Nc1nc2ccc(C)cc2s1 | nt | nt | nt | 2 | nt | -1
O=c1[nH]c(C2CCCN(S(=O)(=O)c3ccc(F)cc3)C2)nc2c1nnn2Cc1ccccc1 (stereo not drawn) | 18 | 0.8 | 0.9 | 6 | 6 | -3
